# In PubChem BioAssay (NCATS):
# Results filed as inconclusive are left out. A number with no mark means an inactive call. Active and inactive are the calls of the source. Calls follow the shape of the dose curve; as a rule, active = well fitted inhibition curve with a large enough effect; inconclusive = small, poorly fitted or top-dose-only effect; inactive = flat fitted curve, though single readings scatter.
# Assay: BET inhibitor-based combinations targeting novel dependencies in MECOM-rearranged (r) AML: AML-191 cell line (AID 2202236; also: nearly all actives have a fitted effect of over 35% in size;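 as to viability (% of control): plate controls were vehicle wells for no effect and wells without cells for full effect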)
# Settings: AML-191 viability, CellTiter-Glo luminescence, 48 h; series mostly up to 46 µM; viability (% of control): at the top concentration
# Description: Ecotropic viral insertion site 1 (EVI1) is located on chromosome 3q26.2 as part of the MECOM (MDS and EVI1 complex) locus. Under normal hematopoiesis, EVI1 is a regulator of hematopoietic stem cell maintenance and self-renewal and EVI1 levels decrease as the cells differentiate. In approximately 5-10% of de novo acute myeloid leukemia (AML) EVI1 is aberrantly expressed, including Chromosomal inv(3)(q21;q26.2) or t(3;3)(q21;q26.2) alterations (MECOM-r) that account for about 50% of AML with EVI1 overexpression 31. AMLs with high levels of EVI1 have a poor prognosis and an overall survival time averaging between 10-14 months. EVI1 overexpression confers resistance in leukemia cells, highlighting the need to develop new targeted therapies for EVI1 overexpressing AMLs.
# Here, we performed an unbiased chemical drug screening by evaluating the single agent activity of a collection of 2,480 oncology-focused, approved and investigational drugs (NCATS Mechanism Interrogation Plates, MIPE v5.0) against a panel of seven AML cell lines. These included four MECOM-r cell-lines (AML-191, AML-194, UCSD-AML1 and HNT-34) and three non-MECOM-r AMLs (MV4-11, OCI-AML3 and SET-2). Exploiting the mechanistic redundancy built in the library, we identified target-level sensitivities in MECOM-r AML cells and relative activity as compared to other AML subtypes.
# A collection of 2480 mechanistically annotated dugs (MIPE v5.0) was used to screen four 3q26.2 rearranged AML cell lines and three non-3q26.2 rearranged AML cell lines. This library purposely exploits redundancy by including multiple inhibitors of key onco-targets, while simultaneously encompassing mechanistic diversity, targeting more than 800 distinct mechanisms of action. Briefly, cells were seeded in 5 uL of growth media using a Multidrop Combi dispenser into 1536 well white polystyrene tissue culture treated plates (Corning) at a density of 500cells/well. For each cell-line, for each of the 2480 drugs in MIPE v5.0 library, an 11-point dose curve was generated via a 1536 pin-tool. Plates were incubated for 48 hr at standard incubator conditions, covered by a stainless steel gasketed lid to prevent evaporation. Cell viability was determined by luminescence based, Cell Titer Glo assay (Promega). In detail, 3 uL of Cell Titer Glo were added to each well and plates were incubated at room temperature for 15 min with a stainless-steel lid in place. Luminescence readings were taken using a Viewlux (PerkinElmer) with a 2 s exposure time per plate. Compound dose-response curves were normalized to DMSO and empty well controls on each plate. Quantitative drug activity data from dose-response curves was determined utilizing area Under the Curve (AUC) and Z-transformed AUC (Z-AUC, a mean-centering transformation applied to each individual cell-line screened).
# Potency is read from the fitted curve at half-maximal effect.
Compound,Potency,viability (% of control)
CCCC1(CCC)CCC2(CCN(CCCN(CC)CC)C2)CC1,9.34 µM (active),
COc1cc(-c2cn(C)c(=O)c3cnccc23)cc(OC)c1CN(C)C,,111%
C[C@@H](Nc1ncnc2[nH]c(-c3ccc(O)cc3)cc12)c1ccccc1,14.8 µM (active),
CN1CC(=O)N2[C@H](c3ccc4c(c3)OCO4)c3[nH]c4ccccc4c3C[C@@H]2C1=O,,104%
CO[C@H]1O[C@@H]2O[C@@]3(C)CC[C@H]4[C@H](C)CC[C@@H]([C@H]1C)[C@@]24OO3,16.6 µM (active),
CC(=O)Nc1ccc(C(=O)NC(C)(C)C)cc1,,90.3%
c1ccc(CNCc2ccc(CN3CCCNCCNCCCNCC3)cc2)nc1,,113%
CC(=NNC(=O)c1cccc(S(=O)(=O)N2CCOCC2)c1)c1cc(Cl)ccc1O,2.09 µM (active),
Cn1c(-c2ccccc2C(F)(F)F)nnc1C12CCC(c3noc(C4CC(F)(F)C4)n3)(CC1)CC2,,95%
Cc1ncsc1-c1ccc([C@H](C)NC(=O)[C@@H]2C[C@@H](O)CN2C(=O)[C@@H](NC(=O)COCCCOCCNC(=O)C[C@@H]2N=C(c3ccc(Cl)cc3)c3c(sc(C)c3C)-n3c(C)nnc32)C(C)(C)C)cc1,0.209 µM (active),
CONC(=O)Nc1ccc(-c2sc3c(c2CN(C)Cc2ccccc2)c(=O)n(-c2ccccc2)c(=O)n3Cc2c(F)cccc2F)cc1,,78.9%
Cc1ccc(C)c(OCCCC(C)(C)C(=O)O)c1,,103%
C[C@]12CCC3=C4CCC(=O)C=C4CC[C@H]3[C@@H]1CC[C@@]2(O)CC#N,,94.2%
O=C1CC[C@H](N2Cc3c(OCc4ccc(CN5CCOCC5)cc4)cccc3C2=O)C(=O)N1,,111%
CCN(CC)C(=S)SSC(=S)N(CC)CC,0.296 µM (active),
CCCCCCCCCCCCCCCCCCCCCCO,,108% [at 15.6 µM]
CN1C/C=C/CCOc2cccc(c2)-c2ccnc(n2)Nc2cccc(c2)C1,0.296 µM (active),
C[C@H]1[C@H](O)O[C@@H]2O[C@@]3(C)CC[C@H]4[C@H](C)CC[C@@H]1[C@@]24OO3,2.95 µM (active),
COc1cc(O)c2c(c1)C1OC1C[C@H](O)[C@H](O)C(=O)C=CC[C@H](C)OC2=O (stereo not given in full),1.32 µM (active),
O=C(C[C@@H]1C/C=C\CCC(=O)O[C@H](c2ccccc2)CNC1=O)NCc1ccc(Cl)cc1,,105%

Compound,Potency,viability (% of control)
Fc1ccc(-c2csc3ncnc(NCc4ccc5c(c4)OCO5)c23)cc1,16.6 µM (active),
Cc1[nH]cnc1CN1CCN(C(=O)N[C@@H](CC(C)C)C(=O)O)[C@@H](Cc2ccccc2)C1=O,,111%
C[C@@]12C(=O)OC(=O)[C@]1(C)[C@H]1CC[C@@H]2O1,2.95 µM (active),
Clc1ccc(-c2nc3sccn3c2/C=N/OCc2ccc(Cl)c(Cl)c2)cc1,,102%
COC(=O)Nc1nc2ccc(C(=O)c3ccccc3)cc2[nH]1,0.263 µM (active),
COc1cc(OC)c(/C=C/S(=O)(=O)Cc2ccc(OC)c(OP(=O)(O)O)c2)c(OC)c1,0.118 µM (active),
O=C(Nc1ncc(SCCN2CCCC2)s1)[C@]1(c2ccc(S(=O)(=O)C3CC3)cc2)C[C@H]1C1CCCCC1,18.6 µM (active),
C=CC(=O)N[C@H]1CCOC[C@H]1Nc1ncc2cc(-c3c(Cl)c(OC)cc(OC)c3Cl)ccc2n1,,90.7%
Nc1cc(COc2c(Cl)cc(C[C@H](N)C(=O)O)cc2Cl)c2oc(-c3ccccc3)nc2c1,20.9 µM (active),
Cn1c(=O)c2c(ncn2CC2OCCO2)n(C)c1=O,,121%
CNC(=O)[C@H](Cc1c[nH]c2ccccc12)NC(=O)[C@@H](CC(=O)NO)CC(C)C,,89.4%
NC(=O)c1cccc2c(NC(CN3CCC3)c3ccc(Cl)c(C(F)(F)F)c3)ncnc12 (stereo not given),20.9 µM (active),
CC(C)(C)C[C@H]1N[C@@H](C(=O)NC2CCC(O)CC2)[C@H](c2cccc(Cl)c2F)[C@@]12C(=O)Nc1cc(Cl)ccc12 (stereo not given in full),2.35 µM (active),
C[C@]12CC[C@H](O)CC1=CC[C@@H]1[C@@H]2CC[C@]2(C)C(c3cccnc3)=CC[C@@H]12,,102% [at 15.6 µM]
CCN1CCN(Cc2ccc(NC(=O)c3ccc(C)c(/C=C/c4cnc5[nH]ccc5c4OC)c3)cc2C(F)(F)F)CC1,2.95 µM (active),
C=C[C@H]1CN2CCC1C[C@@H]2C(O)c1ccnc2ccc(OC)cc12 (stereo not given in full),,116%
Cc1cc(CN2CCN(c3c(Br)cnc4nc(-c5ccc(N6CCN(C)CC6)cc5)[nH]c34)CC2)no1,5.25 µM (active),
O=C1NC(=O)/C(=C\c2ccc(-c3ccc(F)cc3)o2)S1,,82.9%
Nc1ccn([C@@H]2O[C@H](CO)[C@@H](O)[C@H]2O)c(=O)n1,,96.1%
N#Cc1cccnc1N1CCN(C(=O)c2cccc(Cc3n[nH]c(=O)c4ccccc34)c2)CC1,0.118 µM (active),
